Test results taken from PubChem BioAssay (EPA / NIEHS).
The source made the active and inactive calls. Rule for the calls: active = hit-call score of the fitted dose curve at least 0.9, where 1 is the maximum; inactive = score below 0.9.

Tests used:
Conditions in all cases: mRNA level, 48 h; actives raise or lower the signal
[1] = read-out: Apolipoprotein A-V (APOA5) gene, APOA5 (gene 116519); assay: LTEA_HepaRG_APOA5: Life Technologies and Expression Analysis (LTEA) Assay for Apolipoprotein A-V (APOA5) gene using HepaRG (AID 2283474)
Method in brief: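 Concentration-response of APOA5 expression in HepaRG: eight half-log doses to 100 uM, 48 h, qRT-PCR normalized to ACTB/GAPDH/POLR2A, bidirectional fitting with 0.5% DMSO as baseline.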

[2] = read-out: Apoptosis regulator Bcl-2 (Homo sapiens) (UniProt P10415); assay: LTEA_HepaRG_BCL2: Life Technologies and Expression Analysis (LTEA) Assay for Bcl-2 gene using HepaRG (AID 2283475);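 note: BCL2 transcript by TaqMan qRT-PCR normalised to ACTB GAPDH and POLR2A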
Method in brief: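 Plated human HepaRG cells are exposed to test chemicals for 48 h across eight concentrations from 100 uM downward in half-log steps (0.5% DMSO). BCL2 expression is then measured by qRT-PCR with housekeeping normalisation and fitted bidirectionally against vehicle.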

[3] = read-out: Bcl-2 (BID) gene, BID (gene 637); assay: LTEA_HepaRG_BID: Life Technologies and Expression Analysis (LTEA) Assay for Bcl-2 (BID) gene using HepaRG (AID 2283476)
Method in brief: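 Cells are plated, cultured 48 h, switched to serum-free induction medium, then dosed 48 h (100 uM top, half-log steps, 0.5% DMSO). RNA is isolated and BID expression read by qRT-PCR.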

Caspase-3 (Homo sapiens) = Caspase-3 (Homo sapiens) (UniProt P42574); assay: LTEA_HepaRG_CASP3: Life Technologies and Expression Analysis (LTEA) Assay for cysteine-aspartic acid protease (CASP3) using HepaRG (AID 2283477)
Caspase-3 (Homo sapiens), sequence (P42574 whole entry, looked up): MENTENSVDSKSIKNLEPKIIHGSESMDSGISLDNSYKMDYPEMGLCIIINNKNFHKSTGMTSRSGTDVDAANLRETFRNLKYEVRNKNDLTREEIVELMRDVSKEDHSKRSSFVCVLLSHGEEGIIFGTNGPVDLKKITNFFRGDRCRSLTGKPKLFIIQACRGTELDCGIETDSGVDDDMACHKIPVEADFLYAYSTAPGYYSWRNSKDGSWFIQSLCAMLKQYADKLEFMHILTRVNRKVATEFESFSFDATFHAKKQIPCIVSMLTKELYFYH
Method in brief: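 Transcript-level assay: CASP3 mRNA in human HepaRG after 48 h treatment, eight half-log concentrations from 100 uM in 0.5% DMSO, quantified by qRT-PCR.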

[4] = read-out: Cytochrome P450 (CYP24A1), CYP24A1 (gene 1591); assay: LTEA_HepaRG_CYP24A1: Life Technologies and Expression Analysis (LTEA) Assay for Cytochrome P450 (CYP24A1) using HepaRG (AID 2283478)
Method in brief: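 Gene expression of CYP24A1 by TaqMan qRT-PCR in HepaRG after 48 h treatment, highest concentration 100 uM; activity fitted in both directions relative to DMSO vehicle.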

[5] = read-out: Cytochrome P450 (CYP1A2), CYP1A2 (gene 1544); assay: LTEA_HepaRG_CYP1A2: Life Technologies and Expression Analysis (LTEA) Assay for Cytochrome P450 (CYP1A2) using HepaRG (AID 2283479);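 for AC50: TaqMan qRT-PCR transcript level normalized to ACTB GAPDH and POLR2A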
Method in brief: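 In duplicate wells, HepaRG cultures maintained in 0.5% DMSO were treated 48 h across an 8-point, half-log series topping at 100 uM; phenobarbital (1 mM) served as induction control. Expression was read by qRT-PCR.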

[6] = read-out: cysteine-aspartic acid protease (CASP8), CASP8 (gene 841); assay: LTEA_HepaRG_CASP8: Life Technologies and Expression Analysis (LTEA) Assay for cysteine-aspartic acid protease (CASP8) using HepaRG (AID 2283480)
Method in brief: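 Concentration-response in duplicate up to 100 uM (half-log steps, 0.5% DMSO) on differentiated HepaRG cultures for 48 h. Expression change of CASP8 mRNA is determined by TaqMan qRT-PCR with housekeeping-gene normalization.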

[7] = read-out: Cytochrome P450 (CYP2B6), CYP2B6 (gene 1555); assay: LTEA_HepaRG_CYP2B6: Life Technologies and Expression Analysis (LTEA) Assay for Cytochrome P450 (CYP2B6) using HepaRG (AID 2283481)
Method in brief: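 Human HepaRG, 48 h dosing, 0.5% DMSO vehicle, top dose 100 uM. CYP2B6 transcript by qRT-PCR, housekeeping-normalized, bidirectional curve fit.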

[8] = read-out: Cytochrome P450 2C19 (Homo sapiens) (UniProt P33261); assay: LTEA_HepaRG_CYP2C19: Life Technologies and Expression Analysis (LTEA) Assay for CYP2C19 using HepaRG (AID 2283482)
Method in brief: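 Endpoint: CYP2C19 mRNA change, bidirectional fit vs 0.5% DMSO. Cells: HepaRG, 48 h exposure, eight-point series topping at 100 uM. Quantitation: qRT-PCR normalized to ACTB, GAPDH, POLR2A.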

CYP2C9 (gene 1559) = assay: LTEA_HepaRG_CYP2C9: Life Technologies and Expression Analysis (LTEA) Assay for CYP2C9 using HepaRG (AID 2283484)
Method in brief: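 Eight-point concentration-response (highest 100 uM, half-log dilutions) in HepaRG cells for 48 h; CYP2C9 expression by qRT-PCR normalized to ACTB, GAPDH, POLR2A. Bidirectional fit, DMSO baseline.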

CYP2E1 (gene 1571) = assay: LTEA_HepaRG_CYP2E1: Life Technologies and Expression Analysis (LTEA) Assay for CYP2E1 using HepaRG (AID 2283485)
Method in brief: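 Readout is qRT-PCR of CYP2E1 mRNA, normalized to three housekeeping genes and fitted bidirectionally against 0.5% DMSO. HepaRG cells were dosed 48 h at eight concentrations, highest 100 uM with half-log dilutions.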

CYP4A11 (gene 1579) = assay: LTEA_HepaRG_CYP4A11: Life Technologies and Expression Analysis (LTEA) Assay for CYP4A11 using HepaRG (AID 2283486)
Method in brief: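 Human hepatic HepaRG cultures receive duplicate 48 h exposures across a concentration-response series topping at 100 uM. Expression changes in CYP4A11 are measured by qRT-PCR relative to DMSO controls.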

[9] = read-out: Cytochrome P450 3A4 (Homo sapiens) (UniProt P08684); assay: LTEA_HepaRG_CYP3A4: Life Technologies and Expression Analysis (LTEA) Assay for CYP3A4 using HepaRG (AID 2283487)
Method in brief: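 HepaRG, 48 h exposure, 8-pt CRC from 100 uM (half-log), 0.5% DMSO, duplicates; serum-free induction medium. Readout: CYP3A4 mRNA, qRT-PCR, ACTB/GAPDH/POLR2A normalization. Bidirectional fit vs DMSO.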

[10] = read-out: DNA damage-inducible transcript 3 (DDIT3), DDIT3 (gene 1649); assay: LTEA_HepaRG_DDIT3: Life Technologies and Expression Analysis (LTEA) Assay for DNA damage-inducible transcript 3 (DDIT3) using HepaRG (AID 2283488)
Method in brief: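 Cells are human HepaRG liver cells treated for 48 h with eight half-log concentrations up to 100 uM in 0.5% DMSO. Transcript levels come from qRT-PCR normalized to three housekeeping genes, with activity fitted in both directions relative to vehicle.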

[11] = read-out: Pro-epidermal growth factor (Homo sapiens) (UniProt P01133); assay: LTEA_HepaRG_EGF: Life Technologies and Expression Analysis (LTEA) Assay for Epidermal growth factor (EGF) using HepaRG (AID 2283489)
Method in brief: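 Concentration-response mRNA assay: HepaRG cells dosed 48 h (max 100 uM, 0.5% DMSO), EGF measured by qRT-PCR and normalized to ACTB/GAPDH/POLR2A.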

[12] = read-out: Early growth response protein 1 (EGR1) transcription factor, EGR1 (gene 1958); assay: LTEA_HepaRG_EGR1: Life Technologies and Expression Analysis (LTEA) Assay for Early growth response protein 1 (EGR1) transcription factor using HepaRG (AID 2283490)
Method in brief: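 EGR1 expression change in human HepaRG after 48 h chemical exposure, assessed by housekeeping-normalized qRT-PCR; concentration-response up to 100 uM, fitted in both directions against DMSO controls.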

[13] = read-out: Ezrin (EZR), EZR (gene 7430); assay: LTEA_HepaRG_EZR: Life Technologies and Expression Analysis (LTEA) Assay for Ezrin (EZR) using HepaRG (AID 2283491)
Method in brief: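 Read-out is EZR transcript level by qRT-PCR, normalized to three housekeeping genes and fitted bidirectionally against the DMSO control. Human HepaRG cells received test chemicals for 48 h at eight half-log concentrations up to 100 uM in 0.5% DMSO.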

[14] = read-out: Cytochrome P450 3A7 (Homo sapiens) (UniProt P24462); assay: LTEA_HepaRG_CYP3A7: Life Technologies and Expression Analysis (LTEA) Assay for CYP3A7 using HepaRG (AID 2283492)
Method in brief: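 qRT-PCR of CYP3A7 in HepaRG lysates after 48 h treatment; concentration-response (8 points, max 100 uM) analysed bidirectionally relative to 0.5% DMSO controls.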

CYP3A5 (gene 1577) = assay: LTEA_HepaRG_CYP3A5: Life Technologies and Expression Analysis (LTEA) Assay for CYP3A5 using HepaRG (AID 2283493)
Method in brief: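 Human HepaRG hepatic cells receive 48 h chemical treatment at eight concentrations (half-log steps from 100 uM) in 0.5% DMSO. Expression of CYP3A5 is quantified by Fluidigm qRT-PCR and normalized to three reference genes.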

CYP2C8 (gene 1558) = assay: LTEA_HepaRG_CYP2C8: Life Technologies and Expression Analysis (LTEA) Assay for CYP2C8 using HepaRG (AID 2283483)
Method in brief: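 This is a transcriptional endpoint in HepaRG cultures: 48 h exposure, highest concentration 100 uM. CYP2C8 mRNA is quantified by TaqMan qRT-PCR.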

Measured: AC50

Cytochrome P450 2C19 (Homo sapiens), sequence (P33261 whole entry, looked up): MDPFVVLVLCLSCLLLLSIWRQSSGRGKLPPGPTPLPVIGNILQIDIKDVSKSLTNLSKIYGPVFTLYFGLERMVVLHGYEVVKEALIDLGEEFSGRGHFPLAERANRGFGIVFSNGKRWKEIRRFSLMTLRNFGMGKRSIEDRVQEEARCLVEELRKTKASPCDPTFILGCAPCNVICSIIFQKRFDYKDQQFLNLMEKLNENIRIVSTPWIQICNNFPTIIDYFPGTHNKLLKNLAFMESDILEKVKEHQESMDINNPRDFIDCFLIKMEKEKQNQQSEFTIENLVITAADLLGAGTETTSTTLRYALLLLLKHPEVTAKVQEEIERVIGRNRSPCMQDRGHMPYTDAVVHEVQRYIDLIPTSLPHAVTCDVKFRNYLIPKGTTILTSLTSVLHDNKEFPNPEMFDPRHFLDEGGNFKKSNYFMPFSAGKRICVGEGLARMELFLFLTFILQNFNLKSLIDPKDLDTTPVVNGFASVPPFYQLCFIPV
Apoptosis regulator Bcl-2 (Homo sapiens), sequence (P10415 whole entry, looked up): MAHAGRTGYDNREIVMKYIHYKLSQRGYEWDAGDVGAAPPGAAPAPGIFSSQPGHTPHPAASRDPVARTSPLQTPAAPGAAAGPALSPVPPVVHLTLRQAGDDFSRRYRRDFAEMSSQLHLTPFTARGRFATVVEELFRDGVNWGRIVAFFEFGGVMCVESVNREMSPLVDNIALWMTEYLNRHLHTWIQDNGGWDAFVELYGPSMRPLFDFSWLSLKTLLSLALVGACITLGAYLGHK
Cytochrome P450 3A7 (Homo sapiens), sequence (P24462 whole entry, looked up): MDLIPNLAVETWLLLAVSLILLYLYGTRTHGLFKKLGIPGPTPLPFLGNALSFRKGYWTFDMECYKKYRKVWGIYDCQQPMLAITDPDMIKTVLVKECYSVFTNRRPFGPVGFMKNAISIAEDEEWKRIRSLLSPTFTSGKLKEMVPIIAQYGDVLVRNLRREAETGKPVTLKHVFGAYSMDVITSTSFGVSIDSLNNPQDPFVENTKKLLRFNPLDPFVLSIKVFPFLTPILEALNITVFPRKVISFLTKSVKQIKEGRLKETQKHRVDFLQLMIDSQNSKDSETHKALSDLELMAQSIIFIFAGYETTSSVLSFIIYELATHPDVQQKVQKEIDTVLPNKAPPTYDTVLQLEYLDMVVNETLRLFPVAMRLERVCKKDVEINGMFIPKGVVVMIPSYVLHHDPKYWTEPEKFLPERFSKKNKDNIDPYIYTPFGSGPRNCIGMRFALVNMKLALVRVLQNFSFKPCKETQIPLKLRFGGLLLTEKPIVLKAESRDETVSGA
Cytochrome P450 3A4 (Homo sapiens), sequence (P08684 whole entry, looked up): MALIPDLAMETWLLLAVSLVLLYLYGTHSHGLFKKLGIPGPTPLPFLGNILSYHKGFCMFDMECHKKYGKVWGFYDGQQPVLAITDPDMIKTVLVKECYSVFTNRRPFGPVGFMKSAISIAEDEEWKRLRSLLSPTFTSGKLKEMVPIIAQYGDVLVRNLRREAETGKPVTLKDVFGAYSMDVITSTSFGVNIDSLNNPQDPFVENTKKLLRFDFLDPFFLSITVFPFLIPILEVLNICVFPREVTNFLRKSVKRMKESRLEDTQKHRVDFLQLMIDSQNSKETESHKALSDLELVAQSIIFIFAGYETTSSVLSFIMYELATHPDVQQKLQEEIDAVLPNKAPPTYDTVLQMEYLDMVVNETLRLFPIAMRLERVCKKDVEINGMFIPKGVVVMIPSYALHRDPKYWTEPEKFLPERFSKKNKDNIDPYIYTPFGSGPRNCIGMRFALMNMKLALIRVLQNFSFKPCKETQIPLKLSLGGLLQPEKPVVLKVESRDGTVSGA

C#CC(C)(C)NC(=O)c1cc(Cl)cc(Cl)c1
active: [5] 50 µM | [7] 8.65 µM | [8] 20.2 µM | CYP2E1 (gene 1571) 26.1 µM | [9] 5.13 µM | [14] 4.98 µM
inactive: [1] | [2] | [3] | Caspase-3 (Homo sapiens) | [4] | [6] | CYP2C9 (gene 1559) | CYP4A11 (gene 1579) | [10] | [11] | [12] | [13] | CYP3A5 (gene 1577)

CNC(=O)Oc1cccc2c1OC(C)(C)O2
inactive: [1] | [2] | [3] | Caspase-3 (Homo sapiens) | [4] | [5] | [6] | [7] | CYP2C8 (gene 1558) | CYP2C9 (gene 1559) | CYP2E1 (gene 1571) | CYP4A11 (gene 1579) | [9] | [10] | [11] | [12] | [13] | [14] | CYP3A5 (gene 1577)

CCOP(=O)(SC(C)CC)N1CCSC1=O (centres undefined)
active: [7] 2.56 µM | CYP2E1 (gene 1571) 19.1 µM | CYP4A11 (gene 1579) 17 µM | [9] 16.1 µM
inactive: [1] | [2] | [3] | Caspase-3 (Homo sapiens) | [4] | [5] | [6] | [8] | CYP2C8 (gene 1558) | CYP2C9 (gene 1559) | [10] | [11] | [13] | [14] | CYP3A5 (gene 1577)

CCC(=NOC/C=C/Cl)C1=C(O)CC(C2CCOCC2)CC1=O (centres undefined)
inactive: [1] | [2] | [3] | Caspase-3 (Homo sapiens) | [4] | [5] | [6] | [7] | [8] | CYP2C9 (gene 1559) | CYP2E1 (gene 1571) | CYP4A11 (gene 1579) | [9] | [10] | [11] | [13] | [14] | CYP3A5 (gene 1577)

CCOP(=S)(Oc1cnc(C(C)(C)C)nc1)OC(C)C (centres undefined)
active: [7] 4.96 µM | [8] 11.5 µM | CYP2E1 (gene 1571) 26.8 µM | CYP4A11 (gene 1579) 50 µM | [9] 13.9 µM
inactive: [1] | [2] | [3] | Caspase-3 (Homo sapiens) | [4] | [5] | [6] | CYP2C8 (gene 1558) | CYP2C9 (gene 1559) | [10] | [11] | [12] | [13] | [14] | CYP3A5 (gene 1577)

N#CSCSC#N
active: [7] 92.3 µM | CYP2C8 (gene 1558) 89.4 µM | CYP2C9 (gene 1559) 66.5 µM | CYP2E1 (gene 1571) 82.9 µM | CYP4A11 (gene 1579) 81.5 µM | [9] 77.2 µM | [14] 59.5 µM | CYP3A5 (gene 1577) 50 µM
inactive: [1] | [2] | [3] | Caspase-3 (Homo sapiens) | [4] | [5] | [6] | [10] | [11] | [12] | [13]
